Results filed as inconclusive are left out. Active and inactive are the calls of the source. The call rests on the fitted dose curve; in most records, active means well fitted cell-killing curve with a large enough effect in the repeat runs; inconclusive means weak or mixed curves; inactive means flat fitted curve, though single readings scatter.
test: qHTS RealTime-Glo MT Cell Viability Assay in HepG2 cells - 24 hour (AID 1224867); details: RealTime-Glo luminescence; series mostly up to 76.8 µM; activity change, negative = cytotoxicity: at the top concentration; further: nearly all actives have a fitted effect of over 50% in size
Source text: U.S. Tox21 Program National Center for Advancing Translational Sciences [NCATS] NIH Chemical Genomics Center [NCGC] U.S. Environmental Protection Agency [EPA] National Institutes of Environmental Health Sciences [NIEHS] National Toxicology Program [NTP] U.S. Food and Drug Administration [FDA] Tox21 Assay Overview: Measure of cell viability is critical in the cell-base assay. Analysis of cell viability is necessary for the characterization of cell responses to cytotoxic drugs and environmental stress. A RealTime-Glo MT Cell Viability Assay to monitor cell viability in real time of continues cell culture during 40 hours of compound treatment was used to screen Tox21 10K library compounds in HepG2 cells. The RealTime-Glo MT Cell Viability Assay is a nonlytic, homogeneous, bioluminescent method to measure cell viability in real time using a simple, plate-based method. The assay involves adding NanoLuc luciferase and a cell-permeant prosubstrate to cells in culture. Viable cells reduce the proprietary prosubstrate to generate a substrate for NanoLuc luciferase. This substrate diffuses from cells into the surrounding culture medium, where it is rapidly used by the NanoLuc Enzyme to produce a luminescent signal. The signal correlates with the number of viable cells, making the assay well suited for cytotoxicity studies.
Tox21 Assay Protocol Summary: The mixture of HepG2 cell suspension and reagents were dispensed at 600cells/6 ul/well in 1536-well tissue culture treated black solid bottom plates using a Multidrop dispenser. After the assay plates were incubated at a 37 C/5% CO2 incubator for 5 hours, 23 nL of compounds dissolved in DMSO, positive and negative controls was transferred to the assay plate by a pintool work station. The plates were incubated at 37 C for 40 hours. The luminescence intensity were measured at 0h, 8h, 16h, 24h, 32h and 40h time points using ViewLux plate reader during compound treatment.
On the % scale 0 is the no-effect control and ±100 the full control effect.

SMILES	activity change, negative = cytotoxicity
CCN(CC)CCc1nc(-c2ccccc2)no1	-0.102% [at 35.3 µM] (inactive)
CC(C)NCC(O)c1cc(O)cc(O)c1 (stereo not given)	0.188% [at 35.3 µM] (inactive)
O=C(O)C(c1ccc(Cl)cc1)c1ccc(Cl)cc1	0.841% (inactive)
Oc1ccc(O)c2c(O)cccc12	-0.744% (inactive)
CC(C)c1cccc(C(C)C)c1NC(=O)NS(=O)(=O)c1cc(C(C)(C)O)co1	2.48% (inactive)
O=C(Cl)c1c(Cl)cccc1Cl	0.951% (inactive)
CC/C(=C\C(=N/O)C(N)=O)C(C)[N+](=O)[O-] (stereo not given)	0.713% (inactive)
CCCCCCOC(=O)CCC	0.778% (inactive)
NCCCN(CCO)CCO	6.13% (inactive)
CCOc1ccc2[nH]cc(C(=O)NCc3ccccc3)c(=O)c2n1	-16.4% (inactive)
CC1=CCC(C(C)C)C=C1 (stereo not given)	-1.82% (inactive)
CCCCCCCCC(CO)CCCCCC (stereo not given)	0.0499% (inactive)
NC1CCN(c2nc3c(cc2F)c(=O)c(C(=O)O)cn3-c2ccc(F)cc2F)C1 (stereo not given)	0.172% [at 35.3 µM] (inactive)
CCCCCCCCCC=O	7.17% (inactive)
FC(F)(F)C(F)(F)C(F)(F)C(F)(F)C(F)(F)C(F)(F)CCI	1.06% [at 35.3 µM] (inactive)
CC1(C)CCC(C)(C)c2cc(NC(=O)c3ccc(C(=O)O)cc3)ccc21	-0.4% [at 35.3 µM] (inactive)
C1CCC2OC2C1 (stereo not given)	0.855% (inactive)
CCCCCCCCCC(=O)OCC	4.38% (inactive)
CCCCCCCCCO	4.5% (inactive)
CN(C)CC[C@@H](c1ccc(Br)cc1)c1ccccn1	-4.84% [at 35.3 µM] (inactive)

SMILES	activity change, negative = cytotoxicity
CCOC(=O)C1=NN(c2ccccc2)C(=O)C1	0.33% (inactive)
CC(=O)N(O)CCCCCNC(=O)CCC(=O)N(O)CCCCCNC(=O)CCC(=O)N(O)CCCCCN	2.57% [at 35.3 µM] (inactive)
NCc1ccccc1	1.52% (inactive)
O=C(NN1CCCC1)NS(=O)(=O)c1ccc(Cl)cc1	0.451% [at 35.3 µM] (inactive)
C=CC(C)(CCC=C(C)C)OC(=O)c1ccccc1 (stereo not given)	-2.28% (inactive)
O=C1Nc2cc(Cl)ccc2Oc2ccccc21	-2.37% [at 35.3 µM] (inactive)
Oc1ccc(Cc2ccccc2)cc1	-2.69% (inactive)
CCN1CCC[C@H]1CNC(=O)c1c(OC)ccc(Br)c1OC	1.35% [at 35.3 µM] (inactive)
OC(CCN1CCCCC1)(c1ccccc1)C1CCCCC1 (stereo not given)	-6.58% [at 35.3 µM] (inactive)
C=CC(=O)OCCOC(=O)CCC(=O)O	-2.46% (inactive)
C=C(C)C(=O)OC(C)C	3.08% (inactive)
CC(=O)NCCCS(=O)(=O)O	-0.375% [at 35.3 µM] (inactive)
CC(C)NCC(O)COc1ccc(CC(N)=O)cc1 (stereo not given)	2.21% (inactive)
CN(C)CCCOc1nn(Cc2ccccc2)c2ccccc12	-14.1% [at 35.3 µM] (inactive)
C=CC[N+]1([C@H]2C[C@H]3[C@@H]4CC[C@H]5C[C@H](OC(C)=O)[C@@H](N6CCCCC6)C[C@]5(C)[C@H]4CC[C@]3(C)[C@H]2OC(=O)CC)CCCCC1	0.0896% [at 35.3 µM] (inactive)
CN(C(=O)CCCOc1ccc2[nH]c(=O)ccc2c1)C1CCCCC1	-11.7% [at 35.3 µM] (inactive)
O=c1[nH]cnc2ccccc12	0.815% (inactive)
C=C(C)C(=O)OCCN(C)C	-1.01% (inactive)
CCCCOC(=O)/C=C\C(=O)OCCCC	-0.225% (inactive)
C[Si](C)O[Si](C)(C)O[Si](C)(C)O[Si](C)C	-0.608% (inactive)
